Among the data in PubChem BioAssay (NCATS) are Potency values, retold here.

Each structure is given as a SMILES string. Results filed as inconclusive are left out. Where a call stands in place of a potency, no number is given. Calls of active or inactive are those of the source. Calls follow the shape of the dose curve; as a rule, active = well fitted cell-killing curve with a large enough effect; inconclusive = small, poorly fitted or top-dose-only effect, or effect the other way; inactive = no such curve, though single readings can be large or run the other way.
Potency is read from the fitted curve at half-maximal effect.

The nature of the assay: Quantitative High-Throughput drug screen in 47 multiple myeloma cell lines against the NCATS MIPE library collection: OPM1_PLB cell viability assay (AID 1918989). Also: nearly all actives have a fitted effect of over 40% in size. As to conditions: CellTiter-Glo, 48 h; series mostly up to 45.8 µM. An excerpt:
PI: Beverly A. Mock Ph.D.
Laboratory of Cancer Biology and Genetics,
Center for Cancer Research, National Cancer Institute,
National Institute of Health, Bethesda, Maryland
Drug resistance and disease progression are common in multiple myeloma (MM) patients, underscoring the need for new therapeutic combinations. […] We hypothesized that effective combinations would reduce MYC expression and enhance p16 activity. […] These preclinical data identify potentially useful drug combinations for evaluation in drug-resistant MM and reveal potential mechanisms of combined drug sensitivity.
Described herein is the primary MIPE qHTS used to cherrypick compounds. Validated compounds were then further tested for potential synergistic activiy.
[1] Peat TJ, Gaikwad SM, Dubois W, Gyabaah-Kessie N, Zhang S, Gorjifard S, Phyo Z, Andres M, Hughitt VK, Simpson RM, Miller MA, Girvin AT, Taylor A, Williams D, D'Antonio N, Zhang Y, Rajagopalan A, Flietner E, Wilson K, Zhang X, Shinn P, Klumpp-Thomas C, McKnight C, Itkin Z, Chen L, Kazandijian D, Zhang J, Michalowski AM, Simmons JK, Keats J, Thomas CJ, Mock BA. Drug combinations identified by high-throughput screening promote cell cycle transition and upregulate Smad pathways in myeloma. Cancer Lett. 2023 Aug 1;568:216284. doi: 10.1016/j.canlet.2023.216284. Epub 2023 Jun 24. PMID: 37356470; PMCID: PMC10408729.
SEQUENCE No. (e.g., 1, 2, 3, etc.); […] (e.g., Cells, Incubation, Reagent, etc.); VALUE and DESCRIPTION.
1; Cells; 5 uL; white, solid bottom 1536-well Greiner assay plate.
2; Compounds; 23 nL; Kalypsis pin tool (Wako USA) equipped with a 1536-well pin head to transfer to the assay plates.
3; Incubation; 48 hours; 37C incubation.
4; Reagent;5uL; CellTiter Glo (Promega).
5; Detector; 425V; Luminescence; Viewlux PerkinElmer.
NOTES (numbers refer to Sequence numbers above)
1. The cell-based screening methods employed in this study were like those previously published. Briefly, the corresponding myeloma cell lines were screened in 1,536-well plates with 500 cells, 5-uL per well for inhibition of cell viability (assessed by measuring ATP levels with CellTiterGlo).
2. NCATS MIPE 4.0 library of approved and investigational drugs were added using the Kalypsis pin tool. Wells treated with DMSO only for 100% viability and media only for 0% viability were used as controls.
3. The assay plates were covered and incubated for 48 hours in a 37C, 5% CO2 incubator with controlled humidity.
4. After 48 hours, CellTilter-GloTM luminescent substrate mix (Promega) reagent was added to the assay plate and plates we incubated for 5 min at room temperature.
5. Signal was measured as median relative luminescence units on a ViewLux (PerkinElmer) multiplate reader.
[1] Heske CM, Davis MI, Baumgart JT, Wilson K, Gormally MV, Chen L, Zhang X, Ceribelli M, Duveau DY, Guha R, Ferrer M, Arnaldez FI, Ji J, Tran HL, Zhang Y, Mendoza A, Helman LJ, Thomas CJ. Matrix Screen Identifies Synergistic Combination of PARP Inhibitors and Nicotinamide Phosphoribosyltransferase (NAMPT) Inhibitors in Ewing Sarcoma. Clin Cancer Res. 2017 Dec 1;23(23):7301-7311. doi: 10.1158/1078-0432.CCR-17-1121. Epub 2017 Sep 12. PMID: 28899971; PMCID: PMC6636827.
(In ATP-based viability assays light output follows the ATP content of the culture.)
As for `CC(C)Cc1ccc(C(C)C(=O)O)cc1` (stereo not given), the Potency result is “inactive”.

For `CC(CCc1ccc(O)cc1)NCCc1ccc(O)c(O)c1` (stereo not given), the Potency is 26.4 µM (active).

As to `CC#C[C@]1(O)CC[C@H]2[C@@H]3CCC4=CC(=O)CCC4=C3[C@@H](c3ccc(N(C)C)cc3)C[C@@]21C`, the Potency was 1.48 µM (active).

For `O=C1c2c(O)ccc(O)c2C(=O)c2c(NCCNCCO)ccc(NCCNCCO)c21`, the Potency was 0.935 µM (active).

For the compound `CCC1(C)CC(=O)NC1=O` (stereo not given), the Potency entry is “inactive”.

For the compound `O=c1c(O)c(-c2ccc(O)c(O)c2)oc2cc(O)cc(O)c12`, the Potency is 20.9 µM (active).

In the case of `CN(C)C(=N)N=C(N)N`, the Potency result was “inactive”.

Take `CC[N+](CC)(CC)CCOc1cccc(OCC[N+](CC)(CC)CC)c1OCC[N+](CC)(CC)CC`: the Potency result is “inactive”.

As to `CN(CCOc1ccc(NS(C)(=O)=O)cc1)CCc1ccc(NS(C)(=O)=O)cc1`, the Potency result was “inactive”.

For the compound `COc1ccccc1OCC(O)CN1CCN(CC(=O)Nc2c(C)cccc2C)CC1` (stereo not given), the Potency result was “inactive”.

With `Cn1cnc2c1c(=O)[nH]c(=O)n2C`, the Potency is 10.5 µM (active).

`Cc1cc(C(C)(C)C)cc(C)c1CC1=NCCN1`: the Potency entry was “inactive”.

Take `CC(C)(C)C(=O)Oc1ccc(S(=O)(=O)Nc2ccccc2C(=O)NCC(=O)O)cc1`: the Potency result was “inactive”.

As to `CN1C2CCC1CC(OC(=O)C(CO)c1ccccc1)C2` (stereo not given), the Potency entry was “inactive”.

On to `CN(C)C(=O)C(CCN1CCC(O)(c2ccc(Cl)cc2)CC1)(c1ccccc1)c1ccccc1`, for which the Potency is 23.5 µM (active).

On to `O=c1c(-c2ccc(O)cc2)coc2cc(O)cc(O)c12`, for which the Potency result was “inactive”.

Take `CCOC(=O)Nc1ccc(NCc2ccc(F)cc2)nc1N`: the Potency result was “inactive”.

As for `COc1cc2nc(N3CCN(C(=O)c4ccco4)CC3)nc(N)c2cc1OC`, the Potency is 8.33 µM (active).

Regarding `O=C(c1ccc(OCCN2CCCCC2)cc1)c1c(-c2ccc(O)cc2)sc2cc(O)ccc12`, the Potency was 5.9 µM (active).

On to `COC(=O)Nc1nc2ccc(C(=O)c3cccs3)cc2[nH]1`, for which the Potency is 0.0132 µM (active).

For `Clc1ccc2c(c1)C(N1CCNCC1)=Nc1ccccc1O2`, the Potency was 20.9 µM (active).

For the compound `CC1(CN2CCC(n3c(=O)[nH]c4ccccc43)CC2)OCc2ccccc2-n2cccc21` (stereo not given), the Potency is 8.33 µM (active).

For `COc1ccc2c(c1)c(CC(=O)O)c(C)n2C(=O)c1ccc(Cl)cc1`, the Potency result is “inactive”.

On to `O=C(C1CCCCC1)N1CC(=O)N2CCc3ccccc3C2C1` (stereo not given), for which the Potency result is “inactive”.

Turning to `CC(=O)OCC(CCn1cnc2cnc(N)nc21)COC(C)=O`, the Potency was 0.0012 µM (active).

As to `CN1CCN(CCCN2c3ccccc3Sc3ccc(Cl)cc32)CC1`, the Potency is 16.6 µM (active).

In the case of `CCN1CCCC1CNC(=O)c1cc(S(=O)(=O)CC)c(N)cc1OC` (stereo not given), the Potency entry was “inactive”.

Consider `COc1nc(C)nc(Cl)c1NC1=NCCN1`, for which the Potency result is “inactive”.

Regarding `CCc1cccc2c3c([nH]c12)C(CC)(CC(=O)O)OCC3` (stereo not given), the Potency entry was “inactive”.

With `CC(C)NCC(O)COc1ccc(CCOCC2CC2)cc1` (stereo not given), the Potency result was “inactive”.

In the case of `Cc1cc(C(C)(C)C)c(O)c(C)c1CC1=NCCN1`, the Potency entry was “inactive”.

On to `C[C@@H]1CC(=O)NN=C1c1ccc(NN=C(C#N)C#N)cc1`, for which the Potency is 18.7 µM (active).

In the case of `CCCCc1oc2ccccc2c1C(=O)c1cc(I)c(OCCN(CC)CC)c(I)c1`, the Potency is 18.7 µM (active).

Turning to `CCOC(=O)c1ncn2c1CN(C)C(=O)c1cc(F)ccc1-2`, the Potency result is “inactive”.

For the compound `COc1cc2c(c(OC)c1OC)-c1ccc(OC)c(=O)cc1[C@@H](NC(C)=O)CC2`, the Potency result is “inactive”.

`CN(C)CCCN1c2ccccc2CCc2ccc(Cl)cc21`: the Potency was 14.8 µM (active).

For the compound `Nc1nnc(-c2cccc(Cl)c2Cl)c(N)n1`, the Potency was 23.5 µM (active).

With `Clc1ccc2nsnc2c1NC1=NCCN1`, the Potency result is “inactive”.

`CC(C)(Oc1ccc(C2CC2(Cl)Cl)cc1)C(=O)O` (stereo not given): the Potency result was “inactive”.

As to `Cc1ccc(C(=O)Nc2ccc(S(=O)(=O)O)c3cc(S(=O)(=O)O)cc(S(=O)(=O)O)c23)cc1NC(=O)c1cccc(NC(=O)Nc2cccc(C(=O)Nc3cc(C(=O)Nc4ccc(S(=O)(=O)O)c5cc(S(=O)(=O)O)cc(S(=O)(=O)O)c45)ccc3C)c2)c1`, the Potency was 0.833 µM (active).
